Screening data as filed in PubChem.
Hits are enriched below; roughly 1.8% of the tested compounds scored in any of these assays.
MEP2-GFP yeast: alters MEP2-GFP fluorescence in TOR pathway yeast screen. GFP response vs DMSO, % at 10 µM. 0.51% of 330,000 active. AID 2016. S. cerevisiae MEP2-GFP strain, flow cytometry GFP, 3 h; 100% = DMSO control level;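 active = GFP response versus DMSO above a set limit, roughly screen mean plus 3 SD, cut at about 180% in these data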;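 note: median GFP fluorescence of the barcode-gated MEP2-GFP cells per well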
Myeloid diff 2: compounds promoting myeloid differentiation; calls only at 10 µM; AID 624256; 1% of 360,000 active; ER-HoxA9 myeloid progenitors, lysozyme-GFP differentiation, flow cytometry;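 active = normalized GFP-positive differentiation at or above the plate's own cutoff, the solvent-only control mean plus 3 SD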;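 note: cells exposed to compound for four days before flow analysis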
AGP1-GFP MLPCN: modulators of TOR pathway AGP1-GFP in S. cerevisiae; GFP response vs DMSO, % at 10 µM; AID 2066; 0.02% of 320,000 active; S. cerevisiae AGP1-GFP multiplex flow cytometry, 3 h; GFP as percent of DMSO wells;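 active = GFP response relative to DMSO above a set limit, near screen average plus 3 SD, cut at about 150% in these data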;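 note: median GFP channel fluorescence of the gated AGP1 strain per well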
CIT2-GFP yeast: modulators of TOR pathway CIT2-GFP in S. cerevisiae | S. cerevisiae CIT2-GFP strain, flow cytometry, 3 h; 100 means same as DMSO wells | GFP response vs DMSO, % at 10 µM | 0.065% of 320,000 active;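 active = GFP response relative to DMSO above a set limit, near the screen mean plus 3 SD, cut at about 150% in these data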;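 note: ratio of well median GFP fluorescence to mean of DMSO wells on the plate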
RPL19A-GFP yeast: alters RPL19A-GFP fluorescence in TOR pathway yeast screen | S. cerevisiae RPL19A-GFP strain, flow cytometry, 3 h; hits give low values | percent response vs DMSO, % at 10 µM | 0.3% of 330,000 active | AID 2025;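 active = percent response vs DMSO below 50%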;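 note: median channel GFP fluorescence of the barcoded RPL19A-GFP strain; ratio of sample median GFP to plate DMSO average so 100% = DMSO; lower means less RPL19A-GFP as with rapamycin TOR inhibition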
LAP4 TOR yeast: alters LAP4-GFP fluorescence in TOR pathway yeast screen; S. cerevisiae LAP4-GFP multiplex, flow cytometry GFP, 3 h; median GFP as percent of DMSO wells; GFP response vs DMSO, % at 10 µM; 0.34% of 320,000 active; AID 2023;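 active = GFP response vs DMSO above a set limit, about the screen mean plus 3 SD, cut at about 150% in these data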
Myeloid diff CP1: compounds promoting myeloid differentiation | shares compounds with Myeloid diff 2 | ER-HoxA9 myeloid progenitors, GFP/Mac1 double-positive flow | calls only | 2% of 2,300 active | AID 651706;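 active = share of green or green-and-red cells above 9 and 9% in run 1 or 4 and 3% in run 2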
GFP autofluor: counter-screen for myeloid differentiation promoters: compound fluorescence; shares compounds with Myeloid diff 2; fluorescence response, % (no concentration beside the values); ER-HoxA9 myeloid progenitors, no estrogen, GFP autofluorescence flow cytometry; vehicle wells 0%, positive control 100%; 7.4% of 2,300 active;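 active = over 5% cells positive for green fluorescent reporter, or over 2% positive for both it and APC stain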;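 note: range taken on the double positive population between DMSO and positive control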
* = called active by the depositor; i = inactive; ? = inconclusive; / = not tested or not shown; + = active, no number; ! = repeats disagree.

SMILES	MEP2-GFP yeast	Myeloid diff 2	AGP1-GFP MLPCN	CIT2-GFP yeast	RPL19A-GFP yeast	LAP4 TOR yeast	Myeloid diff CP1	GFP autofluor
O=C(C1CCN(S(=O)(=O)c2ccc(Cl)s2)CC1)N1CCN(c2ccccc2)CC1	/	i	/	/	/	/	/	/
CC1(C(=O)NCc2ccc3c(c2)OCO3)CCN1C(=O)CC1CCCC1 (stereo unspecified)	/	i	/	/	/	/	/	/
Cc1cccc(NC(=O)c2ccc(NS(=O)(=O)c3cccc4cccnc34)cc2)c1	/	i	/	/	/	/	i	0
Cc1ccccc1C(=O)Nc1ccc2c(C#N)c3nc4ccccc4nc3n2c1	98	+	100	99	109	92	i	2.3*
CCOc1ccc(/C(O)=C2/C(=O)C(=O)N(c3nc(C)c(C)s3)C2c2ccco2)cc1 (stereo unspecified)	111	i	101	102	102	101	i	9.0*
CC(C)Nc1nc(NCCN2CCCC2)c2sc(-c3ccccc3)cc2n1	/	+	/	/	/	/	i	0
COc1cc(/C=N\Nc2ccc([N+](=O)[O-])cc2)ccc1OCC(=O)Nc1ccc(C)c(C)c1	/	i	/	/	/	/	i	0
COc1ccc(Cn2nnnc2C(c2cccnc2)N2CCN(c3ccc(O)cc3)CC2)cc1 (stereo unspecified)	100	i	104	100	101	103	i	5
COc1ccc(CNC(=O)C[C@H]2C[C@H](C(=O)N3CCOCC3)[C@@]3(C)c4[nH]c5ccc(Cl)cc5c4CCN3C2=O)cc1OC	/	i	/	/	/	/	/	/
O=C(c1ccc(-c2ccc([N+](=O)[O-])cc2)o1)N1CCCCCCC1	103	+	99	95	100	133	i	0
CCCCOc1ccc(/C=N/NC(=O)c2nnn(-c3nonc3N)c2C)cc1	100	i	109	108	100	103	/	/
CCOc1cc(C)nc(NCc2ccccc2)n1	100	+	97	103	98	100	i	4
N#Cc1c(C(F)(F)F)cc(-c2cccs2)nc1SC(C(=O)O)c1ccccc1 (stereo unspecified)	100	i	97	92	101	103	/	/
CSc1ccccc1C(=O)OCC(=O)N1CCCC1=O	107	i	105	96	99	104	/	/
CCCN1C(=O)/C(=C\C=C2/Sc3ccccc3N2CCO)SC1=S	98	+	100	99	98	97	i	6.5*
Cc1ccc2c(c1)-c1c(cnn1CC(=O)Nc1ccccc1N1CCN(C)CC1)CO2	99	i	100	96	96	106	i	0
COc1ccc(C(=O)Nn2cnc3scc(-c4cccs4)c3c2=O)c(O)c1	96	i	100	96	98	103	i	0
O=C(CSc1nc2ccccc2s1)N/N=C/c1ccccc1C(=O)O	96	i	101	100	96	100	/	/
COCc1cccc(-c2csc(C(NC(C)=O)c3cccc(F)c3)n2)c1 (stereo unspecified)	/	i	/	/	/	/	/	/
COc1ccc(OC)c2c1C(=O)c1ccccc1C2=O	96	/	93	91	90	/	/	/
CCC(C)[C@H](NC(=O)NCc1ccccc1Cl)C(=O)OC (stereo partly specified)	101	i	95	97	97	97	i	0
CS/C(N)=N/N=C/c1ccc([N+](=O)[O-])cc1	97	i	99	101	97	99	/	/
Cc1nn(Cc2ccccc2)c(Cl)c1C(=O)OCc1nnc(-c2ccc(Cl)cc2)o1	109	+	105	103	/	105	i	0
CC1(c2ccccc2)CCC(=O)NC1 (stereo unspecified)	/	i	/	/	/	/	/	/
CCCCN(C)C1=Nc2cccc3cccc1c23	98	+	98	94	94	103	i	0
SMILES	MEP2-GFP yeast	Myeloid diff 2	AGP1-GFP MLPCN	CIT2-GFP yeast	RPL19A-GFP yeast	LAP4 TOR yeast	Myeloid diff CP1	GFP autofluor
COc1cc(C(=O)N2CCCC(c3nc(-c4cccs4)no3)C2)cc(OC)c1OC (stereo unspecified)	102	i	100	102	/	93	i	1
O=C(O)c1cccc(S(=O)(=O)NCC2COc3ccccc3O2)c1 (stereo unspecified)	99	i	101	102	99	96	i	1
NNC(=O)c1cc2nc(-c3cccs3)cc(C(F)(F)F)n2n1	111	i	11	?	81	72	/	/
CCO[C@@H]1OC(C(=O)NCc2ccccc2)=C[C@H](c2csc3ccccc23)[C@H]1CCCO	90	i	92	108	99	110	i	0
CN1CCc2c(sc(NC(=O)c3ccc(S(=O)(=O)N4CCc5ccccc54)cc3)c2C(N)=O)C1	98	/	106	120	98	107	/	/
CNC[C@H](CC1CCCCC1)NC[C@H](CO)NCCc1cccc(C(F)(F)F)c1	87	+	86	87	98	118	i	5
CCOP(=O)(OCC)C(NC(=O)Nc1ccc(Cl)c(Cl)c1)C(N)=O (stereo unspecified)	97	i	101	102	103	91	i	0
Fc1ccc(NC(=S)Nc2cc(-c3ccccc3)[nH]n2)cc1Cl	95	i	99	91	92	107	/	/
COc1ccc(-n2nc3ccc(N)cc3n2)cc1Cl	102	i	72	?	101	96	i	0
COc1cc2c(cc1OC)CN(CC(=O)NC(=O)NCc1ccccc1)CC2	118	+	102	117	99	102	i	0
O=C(Nc1ncccc1O)c1ccc(S(=O)(=O)Nc2ccccc2)cc1	101	+	104	97	99	103	i	1
COCCCn1c(SCC(=O)OC2CCCCC2)nnc1-c1cccs1	96	i	93	85	92	90	i	0
CCOC(=O)NC(=O)COC(=O)CNC(=O)c1ccc(OCC)c(OCC)c1	99	i	110	107	97	111	/	/
Cc1ccc(/C=[N+](/C)[O-])cc1	96	i	104	92	95	100	i	0
CN(C)N=Nc1ccc(-c2cn(Cc3ccccc3)cn2)cc1	95	i	96	91	96	83	i	0
Cn1c(=O)c2c(nc(CN3CCC(C(N)=O)CC3)n2CCc2ccccc2)n(C)c1=O	99	i	93	92	92	94	/	/
COc1ccc(-c2nc(SC(CC(=O)NCCO)c3cccs3)n[nH]2)cc1 (stereo unspecified)	95	i	96	91	95	94	/	/
